Results: PubChem BioAssay
Some of the results follow. Active and inactive are the calls of the source.

Key:
[1] = target: Inward rectifier potassium channel 2 (Mus musculus) (UniProt P35561); assay: inhibition of Kir2.1 inward rectifier potassium flux – cell-based, FluxOR thallium flux, duplicate, confirmation (AID 2032); conditions: Kir2.1-expressing cells, FluxOR thallium flux fluorescence, at 10 µM; stronger effect = lower value
[2] = parental HEK293 cell activity, no Kir2.1 – FluxOR thallium flux, duplicate, single concentration, counter-screen for Kir2.1 inhibitor project, confirmation (AID 2105;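 active = dye signal at least 3 control SD above or below untreated wells in both duplicates, raw fluorescence within 3, either direction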;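 as to FluxOR signal as % of negative control (100 = no effect): percent is based on the flux ratio of peak minus minimum fluorescence over baseline F0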); conditions: parental HEK293 cells, FluxOR thallium flux fluorescence, at 10 µM; 0% = unstimulated blank wells
[3] = parental CHO-K1 cell activation, no KCNQ2 – FluxOR thallium flux, duplicate, counter-screen for KCNQ2 potentiator project, confirmation (AID 2282;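 active = signal rise of at least 3 SD above the untreated control mean, in both duplicate wells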;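 also: counter screen of KCNQ2 potentiator hits so any rise reflects channel-independent effects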); conditions: parental CHO-K1 cells, FluxOR thallium flux fluorescence; at 10 µM; stronger effect = higher value; zero = vehicle mean+3SD, 100% = vehicle-minus-blank window
[4] = target: Potassium voltage-gated channel subfamily KQT member 1 (Homo sapiens) (UniProt P51787); assay: KCNQ1 activation in stable CHO cells – cell-based, FluxOR thallium flux, selectivity assay for KCNQ2 potentiator project, confirmation (AID 2283;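 active = fluorescence ratio rise of at least 3 SD of vehicle wells above their mean, in both replicate wells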;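 also: 0% = vehicle mean plus 3 SD and 100% = vehicle minus unstimulated blank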); conditions: FluxOR thallium flux fluorescence, at 10 µM, stronger effect = higher value, beyond 3SD, as % of vehicle-control signal
Chain of Potassium voltage-gated channel subfamily KQT member 1 (Homo sapiens) (P51787 whole entry, looked up): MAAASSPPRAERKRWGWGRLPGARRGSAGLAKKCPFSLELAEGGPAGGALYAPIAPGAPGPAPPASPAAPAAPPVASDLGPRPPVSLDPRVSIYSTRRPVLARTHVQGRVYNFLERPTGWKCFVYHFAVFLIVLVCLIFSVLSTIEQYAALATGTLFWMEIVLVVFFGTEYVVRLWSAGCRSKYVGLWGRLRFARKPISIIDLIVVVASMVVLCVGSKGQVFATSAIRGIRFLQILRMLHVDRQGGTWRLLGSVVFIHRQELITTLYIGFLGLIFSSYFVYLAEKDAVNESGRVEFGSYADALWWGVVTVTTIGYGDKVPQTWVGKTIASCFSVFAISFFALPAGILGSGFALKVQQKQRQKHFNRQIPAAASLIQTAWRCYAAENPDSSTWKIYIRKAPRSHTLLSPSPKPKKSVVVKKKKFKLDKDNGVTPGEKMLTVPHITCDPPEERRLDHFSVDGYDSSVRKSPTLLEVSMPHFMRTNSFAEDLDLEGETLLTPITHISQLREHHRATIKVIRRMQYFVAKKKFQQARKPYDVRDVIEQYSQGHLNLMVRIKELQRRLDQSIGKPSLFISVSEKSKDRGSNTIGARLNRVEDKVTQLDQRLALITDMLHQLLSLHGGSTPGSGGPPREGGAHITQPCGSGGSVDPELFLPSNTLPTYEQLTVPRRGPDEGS

[5] = target: Potassium voltage-gated channel subfamily KQT member 2 (Rattus norvegicus) (UniProt O88943); assay: KCNQ2 potassium channel activity enhancers – cell-based, CHO, FluxOR thallium flux, duplicate, confirmation (AID 2287;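 active = fluorescence ratio rising 3 SD or more over the vehicle control mean in both replicates, plus primary screen hit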;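 also: peak minus minimum thallium fluorescence divided by baseline after K/Tl stimulus; 0% = vehicle mean plus 3 SD and 100% = vehicle minus unstimulated blank difference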); conditions: CHO-KCNQ2 cells, FluxOR thallium flux fluorescence; at 10 µM; stronger effect = higher value
[6] = target: Inward rectifier potassium channel 2 (Mus musculus) (UniProt P35561); assay: PubChem AID 2345; conditions: HEK293 Kir2.1, FluxOR thallium flux fluorescence; at 10 µM; stronger effect = higher value;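 also: 0% = vehicle mean plus 3 SD and 100% = vehicle minus no-stimulus blank window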
[7] = target: Potassium voltage-gated channel subfamily KQT member 2 (Rattus norvegicus) (UniProt O88943); assay: W236L mutant KCNQ2 current enhancers – cell-based, rat KCNQ2 W236L, CHO, automated patch clamp, mechanism study for KCNQ2 potentiator project (AID 2558;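 active = current increase at least 3 SD of the untreated controls above them in both duplicate recordings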); conditions: at 25 µM
[8] = nonspecific flux increase, KCNQ1-free cells – parental CHO cells, counter-screen for KCNQ1 potentiator project (AID 493006;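 active = duplicate-averaged activation above buffer control mean plus 5 SD of those controls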;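 as to activation: fluorescence ratio of max minus min over baseline after K+ and Tl+ depolarization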); conditions: parental CHO-K1 cells, FluxOR thallium flux, at 10 µM; stronger effect = higher value
[9] = target: Potassium voltage-gated channel subfamily KQT member 1 (Homo sapiens) (UniProt P51787); assay: enhancement of KCNQ1 channel thallium flux – FluxOR thallium flux, CHO cells, duplicates, confirmation (AID 493007;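 active = potentiation averaged over duplicate wells exceeding buffer-only control mean by more than 3 SD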;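 as to outcome: cells depolarized by a potassium plus thallium sulfate stimulus after compound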;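 as to potentiation: 0% = buffer-only wells and 100% = R-L3 activator control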); conditions: KCNQ1 cell line, FluxOR thallium flux fluorescence, at 10 µM; stronger effect = higher value, % of reference activator effect, buffer zero
[10] = target: Potassium voltage-gated channel subfamily KQT member 2 (Rattus norvegicus) (UniProt O88943); assay: KCNQ2 thallium flux enhancement – KCNQ2-CHO-K1 cells, selectivity assay for KCNQ1 potentiator project (AID 493009;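 active = mean duplicate potentiation above the buffer control mean plus 5 SD of buffer wells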;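 also: assay conditions were tuned for KCNQ1 rather than KCNQ2 modulators; signal is max minus min fluorescence divided by baseline after thallium stimulus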); conditions: FluxOR thallium flux fluorescence, at 10 µM; stronger effect = higher value, scaled: buffer 0, activator control 100
[11] = target: Potassium voltage-gated channel subfamily KQT member 1 (Homo sapiens) (UniProt P51787); assay: KCNQ1 activators by electrophysiology – IonWorks patch clamp, KCNQ1-CHO cells, orthogonal assay for KCNQ1 potentiator project, confirmation (AID 493184;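 active = current rise at least 3 SD above the untreated control mean in each of two repeat wells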;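 as to current potentiation: percent change of the same well's current before compound addition so 0% = no change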); conditions: automated patch clamp current, at 10 µM; stronger effect = higher value
[12] = target: T1, Potassium voltage-gated channel subfamily E member 1 (Homo sapiens) + Potassium voltage-gated channel subfamily KQT member 1 (Homo sapiens) (UniProt P15382+P51787); assay: KCNQ1-E1 channel activation – thallium flux, CHO-K1 KCNQ1/E1 cells, selectivity assay for KCNQ1 potentiator project, confirmation (AID 493186;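 active = mean duplicate activation above the buffer control mean plus 5 SD of those controls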); conditions: FluxOR thallium flux, at 10 µM
T1 sequence (P51787 whole entry, looked up): as the sequence (P51787 whole entry, looked up) above

[13] = target: Potassium voltage-gated channel subfamily KQT member 1 (Homo sapiens) (UniProt P51787); assay: blockers of human KCNQ1 channel – cell-based, Tl flux, duplicate, confirmation (AID 588353;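 active = primary screen active, with duplicate mean exceeding buffer control mean plus 3 SD of buffer wells, cut at about 28% in these data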;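 also: 0% = buffer control ratio and 100% = XE991 inhibitor control ratio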); conditions: KCNQ1 cell line, FluxOR thallium flux fluorescence; at 10 µM; stronger effect = higher value
[14] = nonspecific activity in CHO-K1 cells without KCNQ1 – parental CHO cells, Tl flux, counter-screen for KCNQ1 inhibitor project (AID 588366;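 active = mean of duplicate thallium-flux fluorescence ratios in parental host cells more than 5 SD below the buffer control mean, cut at about 0.38 in these data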;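 also: ratio is peak minus minimum fluorescence divided by baseline fluorescence; actives read low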); conditions: parental CHO-K1, FluxOR thallium flux fluorescence ratio; at 10 µM; stronger effect = lower value; zero means no signal rise above baseline
[15] = target: Potassium voltage-gated channel subfamily KQT member 1 (Homo sapiens) (UniProt P51787); assay: block of human KCNQ1 potassium current – cell-based, automated electrophysiology, orthogonal assay, confirmation (AID 624120;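 active = KCNQ1 current drop exceeding 3 SD of negative control wells, seen in both duplicate runs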); conditions: KCNQ1-CHO cells, automated patch clamp current; at 10 µM
[16] = target: Potassium voltage-gated channel subfamily KQT member 2 (Rattus norvegicus) (UniProt O88943); assay: block of rat KCNQ2 potassium channel – cell-based, selectivity assay for KCNQ1 inhibitor project (AID 651746;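 active = mean percent inhibition of the KCNQ2 thallium signal more than 5 SD above the buffer-only control wells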); conditions: KCNQ2 cells, FluxOR thallium flux fluorescence, at 10 µM; stronger effect = higher value
[17] = target: T1, Potassium voltage-gated channel subfamily E member 1 (Homo sapiens) + Potassium voltage-gated channel subfamily KQT member 1 (Homo sapiens); assay: block of human IKs channel complex – CHO-K1 cells, thallium flux, FluxOR, selectivity assay for KCNQ1 inhibitor project (AID 652147;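 active = mean percent inhibition of duplicate wells above the buffer-only control mean plus 3 SD of those controls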); conditions: KCNQ1/KCNE1 cells, FluxOR thallium flux fluorescence; at 10 µM

Chain of Inward rectifier potassium channel 2 (Mus musculus) (P35561 whole entry, looked up): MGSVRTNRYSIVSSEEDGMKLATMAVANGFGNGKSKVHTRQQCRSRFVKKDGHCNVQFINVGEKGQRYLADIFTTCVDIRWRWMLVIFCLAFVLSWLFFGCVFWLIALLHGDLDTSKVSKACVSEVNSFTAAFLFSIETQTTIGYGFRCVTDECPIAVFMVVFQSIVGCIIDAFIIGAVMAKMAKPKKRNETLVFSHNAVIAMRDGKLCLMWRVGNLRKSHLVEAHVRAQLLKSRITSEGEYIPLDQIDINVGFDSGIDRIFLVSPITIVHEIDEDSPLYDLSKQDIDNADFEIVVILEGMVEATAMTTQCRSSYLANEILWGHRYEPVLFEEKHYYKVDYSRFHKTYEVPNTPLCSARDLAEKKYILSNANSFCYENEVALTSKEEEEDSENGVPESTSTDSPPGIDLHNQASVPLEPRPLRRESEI

CCOC(=O)c1c(NC(=S)NC)sc2c1CCCC2
inactive: outcome [1] | activation over 3SD threshold [4] -17.4% | activity over 3SD threshold [6] -37.6% | outcome [7] | outcome [11]
active: FluxOR signal as % of negative control (100 = no effect) [2] 196% | activity increase over 3SD of controls [3] 6.2% | potentiation, less the hit threshold [5] 16.6% | activation [8] 318% | potentiation [9] 73% | potentiation [10] 289%

CCn1cc(CN2CCC(C(=O)Nc3cccc(-c4cccc(Cl)c4)c3)CC2)cn1
active: Tl flux remaining, % of negative control (stronger effect = lower value) [1] 55%
inactive: outcome [2] | outcome [8] | outcome [9] | outcome [11]

CCn1c2ccccc2c2cc(NC(=O)CNC)ccc21
active: Tl flux remaining, % of negative control (stronger effect = lower value) [1] 44% | potentiation, less the hit threshold [5] 1.9%
inactive: outcome [2] | activity increase over 3SD of controls [3] -6.1% | activation over 3SD threshold [4] -12.2% | activity over 3SD threshold [6] -90% | outcome [7] | outcome [8] | outcome [9] | outcome [10] | outcome [11]

COc1ccc(NC(=O)/C(Cl)=C(/Cl)S(=O)Cc2ccc(C)cc2)cn1 (stereo not drawn)
inactive: outcome [1] | outcome [2] | activity increase over 3SD of controls [3] -1.5% | activation over 3SD threshold [4] -20.5% | activity over 3SD threshold [6] -44.7% | outcome [7]
active: potentiation, less the hit threshold [5] 0.8%

CC1=C/C(=N\OS(=O)(=O)c2ccccc2)C=CC1=O
active: potentiation, less the hit threshold [5] 0.8%
inactive: outcome [1] | outcome [2] | activity increase over 3SD of controls [3] -13.5% | activation over 3SD threshold [4] -8.8% | activity over 3SD threshold [6] -51.4% | outcome [7] | outcome [8] | outcome [9] | outcome [10] | outcome [11]

CCc1ccc(NC(=O)C(=O)NNC(=O)c2cccs2)cc1
inactive: outcome [1] | activity increase over 3SD of controls [3] -16% | activity over 3SD threshold [6] -22.9% | outcome [7] | outcome [11]
active: FluxOR signal as % of negative control (100 = no effect) [2] 310% | activation over 3SD threshold [4] 85.7% | potentiation, less the hit threshold [5] 26.8% | activation [8] 360% | potentiation [9] 159% | potentiation [10] 421%

Cc1[nH]n(-c2cccc(Cl)c2)c(=O)c1/C=N/n1c(C)nc2ccccc2c1=O
inactive: outcome [1] | activation over 3SD threshold [4] -26.8% | activity over 3SD threshold [6] -35.9% | outcome [7]
active: FluxOR signal as % of negative control (100 = no effect) [2] 145% | activity increase over 3SD of controls [3] 36% | potentiation, less the hit threshold [5] 1.8%

CC(NC(=O)Nc1cccc([N+](=O)[O-])c1)c1ccc2c(c1)OCO2 (stereo not drawn)
inactive: outcome [1] | outcome [2] | activity over 3SD threshold [6] -29.4% | outcome [7]
active: activity increase over 3SD of controls [3] 19.3% | activation over 3SD threshold [4] 80% | potentiation, less the hit threshold [5] 30.7%

CCC1(C)Cc2c(sc3[nH]c(=S)n(Cc4ccccc4)c(=O)c23)CO1 (stereo not drawn)
inactive: outcome [1] | activity increase over 3SD of controls [3] -13% | activation over 3SD threshold [4] -16.6% | outcome [7]
active: FluxOR signal as % of negative control (100 = no effect) [2] 527% | potentiation, less the hit threshold [5] 66% | activity over 3SD threshold [6] 10.5% | activation [8] 294% | potentiation [9] 190% | potentiation [10] 388% | current potentiation [11] 15.1%

Cc1ccc(NC(=O)C2CC2c2ccccc2)cc1 (stereo not drawn)
active: activity increase over 3SD of controls [3] 58.6% | activation over 3SD threshold [4] 64.2% | potentiation, less the hit threshold [5] 26.2%
inactive: outcome [1] | outcome [2] | activity over 3SD threshold [6] -35.9% | outcome [7]

Cc1[nH][nH]c(=O)c1C(c1ccc(-c2ccc(Cl)cc2)o1)c1c(C)[nH][nH]c1=O
active: potentiation [9] 27.5%
inactive: outcome [1] | outcome [2] | outcome [8] | outcome [10] | outcome [11] | outcome [12]

CS(=O)(=O)c1sc(C(=O)NC(=S)Nc2ccc(OC(F)(F)F)cc2)c2c1C=CCC2
active: activation over 3SD threshold [4] 45.7% | potentiation [9] 92% | potentiation [10] 168%
inactive: outcome [1] | outcome [2] | activity increase over 3SD of controls [3] -1.6% | potentiation, less the hit threshold [5] -3.3% | activity over 3SD threshold [6] -36.7% | outcome [7] | outcome [8] | outcome [11]

S=C(NCc1ccc(Cl)cc1)NC12CC3CC(CC(C3)C1)C2
inactive: outcome [1] | outcome [2] | activation over 3SD threshold [4] -0.2% | activity over 3SD threshold [6] -9.25% | outcome [7] | fluorescence ratio (Tl flux) [14] 0.521 | outcome [16] | outcome [17]
active: activity increase over 3SD of controls [3] 46.3% | potentiation, less the hit threshold [5] 9% | inhibition [13] 143% | outcome [15]

CCCCNC(=O)Nc1c(C)cc(SC#N)cc1C
inactive: outcome [1] | outcome [2] | activity over 3SD threshold [6] -33.2% | outcome [7]
active: activity increase over 3SD of controls [3] 5.5% | activation over 3SD threshold [4] 75.2% | potentiation, less the hit threshold [5] 19.5%

O=C(NCc1ccc2c(c1)OCO2)c1ccc(Cl)s1
active: activity increase over 3SD of controls [3] 5.5% | activation over 3SD threshold [4] 49.7% | potentiation, less the hit threshold [5] 16.7%
inactive: outcome [1] | outcome [2] | activity over 3SD threshold [6] -17.6% | outcome [7]

CSc1nnc(NC(=O)c2nc(S(=O)(=O)Cc3ccc(C)cc3)ncc2Cl)s1
active: potentiation, less the hit threshold [5] 67.6% | current increase over 3SD of negative controls (%), stronger effect = higher value [7] 23.1%
inactive: outcome [1] | outcome [2] | activity increase over 3SD of controls [3] -8.9% | activation over 3SD threshold [4] -21.2% | activity over 3SD threshold [6] -50.4%

Cc1ccc(-n2nc3c(c2NC(=O)CCC2CCCCC2)CS(=O)C3)cc1 (stereo not drawn)
active: activity increase over 3SD of controls [3] 7.4% | activation over 3SD threshold [4] 30.1% | potentiation, less the hit threshold [5] 27.6%
inactive: outcome [1] | outcome [2] | activity over 3SD threshold [6] -35.2% | outcome [7]

O=C(NCc1ccc2c(c1)OCO2)C12CC3CC(CC(C3)C1)C2
active: potentiation, less the hit threshold [5] 73.5%
inactive: outcome [1] | outcome [2] | activity increase over 3SD of controls [3] -12% | activation over 3SD threshold [4] -10.2% | activity over 3SD threshold [6] -47% | outcome [7]
